In the library only some 19% were active in any assay of this set; here they are far more common.
HT1080 IDH1KD tx: HT-1080 IDH1 knockdown cell toxicity (counter line). Potency, µM (top dose mostly 46.1 µM), for the others: at the highest dose activity, negative = toxicity, hits mostly cytotoxic. HT-1080 IDH1 knockdown viability, ATP luminescence, 48 h. 2% of 360,000 active. AID 686971;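 further: potency means the concentration at half of the fitted maximal effect; 0% = DMSO wells and -100% = cell-free medium wells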
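IDH1KD HT-1080 cells, 750/well, RPMI + 5% FBS; compound pinned after 2 h settling; 48 h, 37 °C; CellTiter-Glo luminescence; % activity normalised to DMSO and no-cell wells; curves fitted, classed by r2 and efficacy.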
HT1080NT lethal: kills 2HG-producing HT-1080-NT fibrosarcoma cells. Potency, µM (highest dose often 46.1 µM), inactives show at the highest dose activity, negative = less viability, hits mostly cytotoxic. HT-1080-NT fibrosarcoma viability, CellTiter-Glo ATP luminescence, 48 h. 1.6% of 360,000 active;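 further: NT is the 2HG producing partner of a matched IDH1 knockdown line; potency means the concentration at half of the fitted maximal effect; 0% = DMSO-treated cells and -100% = media-only wells without cells; nearly all actives have a fitted effect of over 55% in size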
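Fibrosarcoma NT cells, 750 per well in 5% FBS RPMI, were exposed to compound for 48 hours. Viability: CellTiter-Glo luminescence.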
IL-1B inflam inh: inflammasome signaling inhibition, IL-1 beta readout. THP-1 LPS/ATP IL-1B secretion, AlphaLISA, 16 h; stronger effect = lower value. activity change, % at 57.5 µM. 4.7% of 360,000 active. AID 743279; in the data active means activity change below about -50%; inconclusive means mostly about -30% to -49%
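THP-1 cells pretreated 1 hr with compounds (up to 57.5 uM final), then stimulated with LPS (250 ng/mL final) plus ATP (1.25 mM final); secreted IL-1B measured by AlphaLISA after 16 hr, decreased signal indicating inhibition.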
TDP1 cell CPT: DT40-hTDP1 cell growth loss with CPT; chicken DT40 Tdp1-/-;hTDP1 cells + 20 nM CPT, ATP luminescence, 48 h; 12% of 420,000 active; Potency, µM (top dose mostly 46.2 µM), inactives show at the top dose activity change, negative = growth inhibition, most hits filed as inhibitors; AID 686979; further: potency means the concentration at half of the fitted maximal effect; nearly all actives have a fitted effect of over 55% in size
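Cell growth measured by CellTiter-Glo luminescence after a minimum 48 h, 37 C compound exposure with 20 nM CPT in Tdp1-knockout DT40 cells stably expressing hTDP1, seeded 400/well; qHTS titration format.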
TDP1 cell noCPT: qHTS for Inhibitors of human tyrosyl-DNA phosphodiesterase 1 (TDP1): qHTS in cells in absence of CPT; DT40 Tdp1-/- hTDP1 cells, no CPT, ATP luminescence, 48 h; Potency, µM (highest dose often 46.2 µM), without a hit: at the highest dose activity change, negative = growth inhibition, most hits filed as inhibitors; 15% of 420,000 active; AID 686978, 2013; further: potency means the concentration at half of the fitted maximal effect; nearly all actives have a fitted effect of over 55% in size
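Cells were dispensed at 400 per well, compounds added by pin tool, plates incubated ≥48 hr at 37 °C, then CellTiter-Glo added for 30 min at room temperature before luminescence reading. Line: DT40 Tdp1-/- complemented with hTDP1; camptothecin omitted.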
Numbers without * were called inactive; ? = inconclusive; . = no result given; [ ] = dose if it differs, or a comment. Unless noted, the call rests on the fitted dose curve; in most records, active means well fitted curve in the direction sought with a large enough effect; inconclusive means small, poorly fitted or top-dose-only effect, or another doubt; inactive means no such curve, though single readings can be large; an effect the other way counts as inactive or inconclusive. Unless noted, on the % scale 0 is the no-effect control and ±100 the full control effect.

SMILES	HT1080 IDH1KD tx	HT1080NT lethal	IL-1B inflam inh	TDP1 cell CPT	TDP1 cell noCPT
O=C(Nc1ccc(N2CCCC2)c(Cl)c1)c1ccc(Br)o1	?	?	-27.2	18.4µM*	?
O=[N+]([O-])c1cc(C(F)(F)F)cc([N+](=O)[O-])c1NN=C1CCCCC1	0.0%	-1.0%	-1.3	?	23.1µM*
CC1CCN(C(=O)c2ccc(N3CCOCC3)c([N+](=O)[O-])c2)CC1	2.1%	1.9%	-3.9	-29.9%	?
COc1cccc(CNn2cnnc2)c1OCc1ccc(F)cc1	14.9%	9.0%	0.0	-6.6%	-2.7%
COc1cc(C(=O)Nc2nc(-c3ccc(F)cc3)cs2)ccc1OCC(=O)N1CCOCC1	-2.8%	-18.7%	?	18.4µM*	11.6µM*
O=C(COC(=O)Cc1cccs1)Nc1cc(S(=O)(=O)N2CCOCC2)ccc1Cl	10.7%	0.0%	13.6	-7.2%	-9.1%
COc1ccc(S(=O)(=O)N2CCOCC2)cc1NC(=O)Cc1ccsc1	16.2%	10.9%	19.9	0.8%	-4.8%
CCc1nc(CN2CCN(c3ccc(C(F)(F)F)cn3)CC2)c(C)[nH]1	-13.3%	?	-0.3	11.6µM*	6.51µM*
CCOC(=O)c1cc(-c2ccccc2)n(CC2CC(c3ccc(OC)cc3)=NO2)n1 (centres undefined)	0.4%	-1.1%	2.0	23.1µM*	23.1µM*
Nc1cc2c(cc1Br)-c1ccccc1C2=NO	-31.4%	3.5%	-104.8*	25.9µM*	?
CN(C)c1ccc(/C=C/c2nc(-c3ccccc3O)n(-c3ccccc3)n2)cc1	.	.	.	16.4µM*	?
N#Cc1sc2nc(-c3ccccc3)cc(-c3ccco3)c2c1N	-4.2%	-6.8%	-9.1	18.4µM*	?
O=C(NCCCc1ccc(F)cc1)C1CCC(=O)N(CC2CCCCC2)C1 (centres undefined)	-9.4%	-3.3%	-1.6	?	?
Cc1ccc(-c2cnc(C3CC3)o2)cc1S(=O)(=O)Nc1ccccc1	?	-25.9%	28.9	4.61µM*	4.61µM*
O=C(Nc1cc(S(=O)(=O)N2CCCCC2)ccc1N1CCCCC1)C1CC1	0.8%	26.3%	-3.5	-93.2%	16.4µM*
CN(C)c1ccc(/C=C2\SC(=O)N(CC(O)Cn3c4ccccc4c4ccccc43)C2=O)cc1 (centres undefined)	?	-14.5%	6.8	?	?
OC(COC(c1ccccc1)c1ccccc1)CN1CCOCC1 (centres undefined)	-11.7%	0.9%	-2.8	?	?
N#CCCC1(CCC#N)c2ccccc2C(=O)c2ccccc21	0.7%	-0.1%	57.7	-25.1%	-17.9%
Cc1cc(-n2ccnc(NCCc3ccc(S(N)(=O)=O)cc3)c2=O)ccc1Br	.	.	.	?	25.9µM*
Cc1nc2nc(NC(=O)CC(C)C)[nH]n2c(=O)c1Cc1ccccc1	.	.	.	-12.3%	-11.0%
Cc1cccc(Cn2c(-c3cccs3)nc3ccccc32)c1	.	.	.	-21.3%	?
COc1ccc(CNC(=O)C(=O)NC2CCC(C)CC2)cc1 (centres undefined)	-1.5%	3.5%	3.9	-13.3%	4.1%
CC(=O)Nc1ccc(C(=O)NCC(=O)OCc2ccccc2F)cc1	1.2%	-12.5%	0.0	0.9%	-0.8%
Cc1ccc(S(=O)(=O)N/N=C/c2cc(Br)ccc2O)cc1	-26.7%	-29.2%	21.8	?	-9.6%
COc1ccc(CCN(C)C2CCCN(C(=O)c3sccc3C)C2)cc1OC (centres undefined)	3.7%	16.5%	12.8	-18.1%	-17.2%
SMILES	HT1080 IDH1KD tx	HT1080NT lethal	IL-1B inflam inh	TDP1 cell CPT	TDP1 cell noCPT
CCN(CC)C(=O)CN1C(=O)/C(=C/c2ccccc2)SC1=S	-1.7%	-0.2%	-62.1*	18.4µM*	14.6µM*
CCn1cc(C(=O)O)c(=O)c2cnc(N3CCN(C(=S)Nc4ccccc4)CC3)nc21	-7.8%	7.2%	-15.1	?	?
O=C(c1cc(-c2ccc(Br)cc2)n[nH]1)N1CCN(S(=O)(=O)c2ccc(Br)cc2)CC1	.	.	.	14.6µM*	16.4µM*
COc1cc2c(NC3CCN(C(C)C)CC3)nc(N3CCCN(C)CC3)nc2cc1OCCOCCN(C)C	.	.	.	7.08µM*	14.1µM*
COc1ccc(-n2nc(C(=O)NCCc3cccc(C)c3)c3c4ccccc4n(C)c3c2=O)cc1Cl	.	.	.	-7.6%	-7.0%
O=C(Nc1nnc(-c2ccccn2)o1)c1cccc(Br)c1	-15.7%	-20.9%	-7.0	20.6µM*	?
NC(N)=NCC(O)CN(c1ccccc1)c1ccccc1 (centres undefined)	-11.5%	-17.6%	-82.0*	?	14.6µM*
COC(=O)[C@@H]1CCCN1Cc1ccc2c(c1)CN(Cc1ccc3c(c1)CCO3)CCO2	.	.	.	-3.6%	-16.4%
Cc1cccc(NC(=O)c2cn(-c3ccccc3)nc2-c2ccccc2)c1	1.5%	-5.2%	-1.3	?	16.4µM*
CCCCNc1nc2c(S(=O)(=O)c3ccc(Cl)cc3)nnn2c2ccsc12	.	.	.	0.2%	?
CC(C)CCNC(=O)C1CCC(CNS(=O)(=O)c2ccc(Cl)cc2)CC1 (centres undefined)	0.1%	-0.1%	7.1	-2.7%	1.9%
CC(C)(CO)NC(=O)C(Cc1ccccc1)N1C(=O)c2ccccc2C1=O (centres undefined)	5.5%	16.1%	17.9	12.5%	0.9%
COc1cc(-c2cnc3ccccc3c2)cc2c1OCCN(C(=O)CCC(=O)c1ccc(F)cc1)C2	.	.	.	11.4%[9.04 µM]	-22.0%
CC(=O)c1cccc(OCC(=O)N2CCN(c3ccc(C(F)(F)F)cn3)CC2)c1	11.4%	9.8%	-2.2	?	14.6µM*
COCCCNC(=O)c1cn(-c2cccc(OC)c2)c(=O)c2ccccc12	-2.4%	0.0%	-3.8	-2.3%	2.0%
Nc1ccc2nc(CCCCc3nc4ccccc4[nH]3)[nH]c2c1	-15.5%	0.3%	13.9	-0.8%	20.4%
COc1ccc(C(CNc2nc(-c3cccnc3)nc3ccccc23)N(C)C)cc1 (centres undefined)	16.4µM*	16.4µM*	-82.2*	?	?
CC(=O)N(O)c1ccc(/C=C2\C=Cc3ccccc32)cc1	.	.	.	1.41µM*	3.16µM*
Cc1ccc(-n2ccnc(SCC(=O)NCCc3ccccc3)c2=O)cc1F	12.3%	17.3%	-25.1	?	14.6µM*
CC1CCN(C(=O)c2ccc(S(=O)(=O)Cc3ccccc3F)c([N+](=O)[O-])c2)CC1	?	-13.9%	-117.4*	?	16.4µM*
COc1cc(NC(=O)COC(=O)CCCC2=NS(=O)(=O)c3ccccc3N2)cc(OC)c1	16.7%	12.0%	45.6	0.1%	15.5%
Cc1ccc(-c2csc3nnc(SCC(=O)Nc4cccc(C)n4)n23)cc1	-3.4%	-5.9%	-12.3	-20.8%	?

Bioassay records from PubChem.
